Holding throughout (test): qHTS assay to identify novel small-molecules to repurpose for Merkel cell carcinoma treatment (AID 1296009); note: nearly all actives have a fitted effect of over 60% in size
Settings in all cases: MCC and control cell lines, CellTiter-Glo viability, 72 h; series mostly up to 46 µM

One experiment has as its system MCC-13. An outline of the steps:
(§1)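 Cell viability measured by CellTiter-Glo following 72 hr compound treatment at 37 degree celsius, with NPC and MIPE libraries tested in 8- and 11-point concentration series.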

The test system of another experiment is MCC-26. In a few lines:
as §1

The next experiment concerns MKL-1. In a few lines:
as §1

A further experiment deals with MKL-2. An outline of the steps:
as §1

For another experiment, the system named is UISO. In a few lines:
as §1

In another experiment the test system is WaGa. In a few lines:
as §1

Results filed as inconclusive are left out. A number with no mark means an inactive call. Calls of active or inactive are those of the source. Calls come from the whole dose curve; as a rule, active = well fitted inhibition curve with a large enough effect; inconclusive = small, poorly fitted or top-dose-only effect; inactive = flat fitted curve, though single readings scatter.
% is set by controls: 0 for no effect and ±100 for the full control effect; potency is the fitted concentration of half-maximal effect.

For the compound `CC1(C)CC(O)CC(C)(C)N1[O]`, the Potency entry in the experiment with MCC-13, in the experiment on MCC-26, in the experiment on MKL-1, with MKL-2, in the experiment with UISO and in the experiment on WaGa was “inactive” throughout.
Regarding `COc1cc(OC)c(NC(=O)Nc2cc(C)on2)cc1Cl`, the Potency result in the experiment on MCC-13, with MCC-26, with MKL-1, in the experiment with MKL-2, in the experiment on UISO and in the experiment with WaGa was “inactive” in each case.
For `COC(=O)C1C2CC3c4[nH]c5cc(OC)ccc5c4CCN3CC2CC(OC(=O)c2cc(OC)c(OC)c(OC)c2)C1OC` (configuration not stated), the Potency entry with MCC-13, with MCC-26, in the experiment with MKL-1, in the experiment with MKL-2, in the experiment on UISO and with WaGa was “inactive” in each case.
Take `CCN(CC)CCNC(=O)c1c(C)[nH]c(C=C2C(=O)Nc3ccc(F)cc32)c1C`: the Potency was 42.9 µM (active) with MCC-13; 38.2 µM (active) with MCC-26; 12.1 µM (active) in the experiment with MKL-1; 15.2 µM (active) in the experiment with MKL-2; 6.05 µM (active) in the experiment with UISO; 13.6 µM (active) in the experiment with WaGa.
On to `CC(=O)NC(CS)C(=O)O` (configuration not stated), for which the Potency entry with MCC-13, in the experiment with MCC-26, in the experiment with MKL-1, with MKL-2, with UISO and in the experiment on WaGa was “inactive” throughout.
As for `CCOC(=O)[C@H](CCc1ccccc1)N[C@@H](C)C(=O)N1[C@@H](C(=O)O)C[C@H]2CCC[C@@H]21`, the Potency result with MCC-13, in the experiment on MCC-26, in the experiment on MKL-1 and with UISO was “inactive” in each case. Also, in the experiment on MKL-2, the Potency was 14.8 µM (active).
In the case of `CN1[C@H]2CC(OC(=O)[C@@H](CO)c3ccccc3)C[C@H]1[C@H]1O[C@H]12` (some centres not stated), the Potency entry in the experiment on MCC-13, in the experiment with MCC-26, in the experiment with MKL-1, in the experiment with MKL-2, with UISO and with WaGa was “inactive” throughout.
For the compound `CC(=O)O[C@H]1C[C@@H]2CC[C@H]3[C@H]4C[C@H]([N+]5(C)CCCCC5)[C@@H](OC(C)=O)[C@@]4(C)CC[C@@H]3[C@@]2(C)C[C@H]1N1CCCCC1`, the Potency entry in the experiment with MCC-13, with MCC-26, in the experiment with MKL-1, with MKL-2, in the experiment on UISO and in the experiment on WaGa was “inactive” each time.
With `CC(=CC(=O)Nc1ccccc1C(=O)O)c1ccc2ccccc2c1`, the Potency entry in the experiment with MCC-13, in the experiment with MCC-26, with MKL-1, in the experiment with MKL-2, with UISO and in the experiment on WaGa was “inactive” each time.
Take `NC(=O)c1ncn([C@@H]2O[C@H](CO)[C@@H](O)[C@@H]2O)c1O`: the Potency entry with MCC-13, in the experiment on MCC-26, with MKL-1, with MKL-2, with UISO and in the experiment with WaGa was “inactive” throughout.
As to `O=C(C[C@@H]1CC=CCCC(=O)O[C@H](c2ccccc2)CNC1=O)NCc1ccc(Cl)cc1`, the Potency result in the experiment with MCC-13, in the experiment on MCC-26, in the experiment on MKL-1, with MKL-2, with UISO and in the experiment with WaGa was “inactive” each time.
`C[C@H](NC(=O)[C@@H](O)c1cc(F)cc(F)c1)C(=O)N[C@@H]1C(=O)N(C)c2ccccc2-c2ccccc21`: the Potency result in the experiment on MCC-13, in the experiment with MCC-26, with MKL-1, in the experiment with MKL-2, with UISO and with WaGa was “inactive” in each case.
In the case of `OC[C@@H](O)[C@@H](O)[C@H](O)[C@@H](O)CO`, the Potency result with MCC-13, with MCC-26, in the experiment on MKL-1, in the experiment with MKL-2, in the experiment with UISO and in the experiment with WaGa was “inactive” throughout.
Turning to `CCN1CCN(C(=O)N[C@H](C(=O)N[C@@H]2C(=O)N3C(C(=O)O)=C(CSc4nnnn4C)CS[C@@H]23)c2ccc(O)cc2)C(=O)C1=O`, the activity change, negative = cytotoxicity in the experiment on MCC-13 is 4.78% [at 9.22 µM]; in the experiment with MCC-26, -6.39% [at 9.22 µM]; with MKL-1 it was 8.33% [at 9.22 µM]; with MKL-2, -17.3% [at 9.22 µM]; in the experiment with UISO it was -1.23% [at 9.22 µM]; in the experiment on WaGa it was -1.78% [at 9.22 µM].
As to `Nc1cccc2c1C(=O)N(C1CCC(=O)NC1=O)C2=O` (configuration not stated), the Potency entry with MCC-13, with MCC-26, in the experiment on MKL-1, in the experiment on MKL-2, in the experiment with UISO and with WaGa was “inactive” throughout.
In the case of `Cc1noc(-c2ccc(CSCCC(=O)O)cc2)c1NC(=O)OC(C)c1ccccc1Cl` (configuration not stated), the Potency entry with MCC-13, in the experiment with MCC-26, with MKL-1, with MKL-2, in the experiment on UISO and in the experiment with WaGa was “inactive” throughout.
With `COc1cc(C(C)C)c(Oc2cnc(NC(CO)CO)nc2N)cc1I`, the Potency entry with MCC-13, in the experiment on MCC-26, with MKL-1, in the experiment with MKL-2, in the experiment on UISO and with WaGa was “inactive” in each case.
Turning to `O=C(O)C=Cc1ccc(Cn2ccnc2)cc1`, the Potency result in the experiment on MCC-13, in the experiment on MCC-26, in the experiment with MKL-1, in the experiment on MKL-2, in the experiment on UISO and in the experiment on WaGa was “inactive” throughout.
As for `CC(C(C)N1CC(=O)NC(=O)C1)N1CC(=O)NC(=O)C1` (configuration not stated), the Potency result in the experiment on MCC-13, in the experiment with MCC-26, in the experiment on MKL-1, in the experiment on MKL-2, with UISO and with WaGa was “inactive” each time.
For `O=C1NC(O)CCN1[C@@H]1O[C@H](CO)[C@H](O)[C@H]1O` (some centres not stated), the Potency result in the experiment with MCC-13, in the experiment with MCC-26, in the experiment with MKL-1, in the experiment with MKL-2, in the experiment with UISO and in the experiment on WaGa was “inactive” in each case.
Turning to `COC(=O)C=CC(=O)OC`, the Potency result with MCC-13, with MCC-26, in the experiment with MKL-1, in the experiment on MKL-2 and in the experiment on UISO was “inactive” each time.
For the compound `C[C@H]1O[C@H](O[C@H]2[C@H](O)[C@@H](O)[C@@H](O[C@H]3[C@H](O)[C@@H](O)C(O)O[C@H]3CO)O[C@H]2CO)[C@H](O)[C@@H](O)[C@H]1N[C@H]1C=C(CO)[C@@H](O)[C@H](O)[C@@H]1O` (some centres not stated), the Potency entry with MCC-13, in the experiment with MCC-26, in the experiment with MKL-1, with MKL-2, in the experiment with UISO and in the experiment with WaGa was “inactive” in each case.
In the case of `Cc1cc(-c2nnc3n2CCCCC3)c(C)n1-c1ccccc1`, the Potency entry in the experiment with MCC-13, with MCC-26, with MKL-1 and in the experiment with UISO was “inactive” throughout. Moreover, the Potency with MKL-2 is 20.9 µM (active).
As to `O=[N+]([O-])c1cn2c(n1)OC[C@@H](OCc1ccc(OC(F)(F)F)cc1)C2`, the Potency result in the experiment on MCC-13, in the experiment with MCC-26, in the experiment with MKL-1, with MKL-2, in the experiment on UISO and with WaGa was “inactive” each time.
On to `CC(=O)[C@]1(O)Cc2c(O)c3c(c(O)c2[C@@H](O[C@H]2C[C@H](N)[C@@H](O)[C@H](C)O2)C1)C(=O)c1ccccc1C3=O`, for which the Potency in the experiment on MCC-13 was 0.662 µM (active); with MCC-26, 1.32 µM (active); in the experiment with MKL-1 it was 0.148 µM (active); in the experiment with MKL-2 it was 0.105 µM (active); with UISO, 0.59 µM (active); in the experiment on WaGa it was 0.0833 µM (active).
